Results: PubChem BioAssay (Tox21)
Results filed as inconclusive are left out. Calls of active or inactive are those of the source. Unless noted, the call rests on the fitted dose curve.

Experiments:
[1] = Nuclear factor erythroid 2-related factor 2/antioxidant responsive element (Nrf2/ARE) small molecule agonists: qHTS cell viability counter screen in human keratinocytes (AID 1919968; active means well fitted curve in the direction sought with a large enough effect in the repeat runs; an effect the other way counts as inactive or inconclusive; further: nearly all actives have a fitted effect of over 55% in size)
How it was run: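 In human HaCaT keratinocytes stably expressing an ARE-driven luciferase, compound exposure lasted 23 h at 37 C under 5% CO2. Viable cells are quantified with a protease-based fluorogenic reagent (CellTiter-Fluor) read 1 h after addition.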

[2] = Nuclear factor erythroid 2-related factor 2/antioxidant responsive element (Nrf2/ARE) small molecule agonists: luciferase reporter gene qHTS assay in human keratinocytes (AID 1919969); further: nearly all actives have a fitted effect of over 35% in size; further: potency means the concentration at half of the fitted maximal effect
[3] = biological target: Gonadotropin-releasing hormone receptor (Homo sapiens) (UniProt P30968); experiment: Human gonadotropin-releasing hormone receptor (GnRHR) small molecule agonists, calcium flux assay in GnRHR-HEK293 cells (AID 1920063); further: nearly all actives have a fitted effect of over 35% in size
How it was run: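 Intracellular calcium rise is the read-out: engineered human GnRHR HEK293 cells, dye-loaded, are exposed to DMSO-dissolved compounds and fluorescence at Ex/Em 480/540 is tracked for 3 min.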

[4] = biological target: KiSS-1 receptor (Homo sapiens) (UniProt Q969F8); experiment: Human kisspeptin (KISS1R) small molecule agonists, calcium flux assay in KISS1R-HEK293 cells (AID 1920064; active means well fitted curve in the direction sought with a large enough effect in the repeat runs; an effect the other way counts as inactive or inconclusive)
How it was run: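 Concentration-response testing used 15 concentrations in triplicate on human KISS1R-expressing HEK293 cells. Calcium-dependent fluorescence (Ex/Em 480/540) was followed kinetically for 3 min after compound transfer.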

[5] = G protein-coupled receptor (GPCR) small molecule agonists, calcium flux assay: HEK293 wild type cell line counter screen (AID 1920065)
How it was run: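 Fluorescence intensity signals activation. After overnight (18 h) culture and a 1 h calcium dye load at 37 C, compounds are added by pin tool and the plate read at 480/540 nm for 3 min in 1 s steps.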

[6] = p53 small molecule agonists, cell-based qHTS assay with human liver microsomes (AID 1963577)
How it was run: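 Compounds act here after metabolic activation: human liver microsomes and NADPH, both at 0.5 mg/mL final, were co-added to p53RE-bla cells. Incubation ran 16 h at 37 C, followed by LiveBLAzer detection.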

[7] = p53 small molecule agonists, cell-based qHTS assay with rat liver microsomes (AID 1963578)
How it was run: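 Read-out is beta-lactamase reporter fluorescence (LiveBLAzer, 2 h, room temperature, dark) in p53RE-bla cells treated 16 h at 37 C with compound, rat liver microsomes and NADPH, both 0.5 mg/mL final.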

[8] = p53 small molecule agonists, cell-based qHTS assay with human liver microsomes: qHTS cell viability counter screen (AID 1963579); further: nearly all actives have a fitted effect of over 45% in size
How it was run: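 Cells carrying the p53 response-element beta-lactamase reporter are treated for 16 h at 37 C with test compounds in the presence of human liver microsomes and NADPH (both 0.5 mg/mL final); ATP-based CellTiter-Glo luminescence then reports viability.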

[9] = p53 small molecule agonists, cell-based qHTS assay with rat liver microsomes: qHTS cell viability counter screen (AID 1963580); further: nearly all actives have a fitted effect of over 45% in size
How it was run: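 Cytotoxicity counter screen: intracellular ATP read by CellTiter-Glo luminescence in the p53 reporter wells. HCT-116 p53RE-bla cells were treated for 16 h at 37 C alongside rat liver microsomes and NADPH, each 0.5 mg/mL final.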

[10] = p53 small molecule agonists, cell-based qHTS assay: qHTS cell viability counter screen (AID 1963581); further: nearly all actives have a fitted effect of over 45% in size
How it was run: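 Luminescence from CellTiter-Glo, reflecting ATP content, serves as the cytotoxicity measure; it is taken after the 2 h reporter substrate step in HCT-116 p53RE-bla cells dosed for 16 h at 37 C.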

[11] = p53 small molecule agonists, cell-based qHTS assay (AID 1963582; active means well fitted activation curve with a large enough effect in the signal ratio in the repeat runs, not every such curve was filed as active; the % refers to the signal ratio)
How it was run: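 After plating, p53RE-bla cells sat 5 h in the incubator; compounds or DMSO vehicle were pinned in; a 16 h incubation at 37 C followed; FRET substrate was added and, 2 h later at RT, fluorescence was measured.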

[12] = biological target: 5-hydroxytryptamine receptor 2A (Homo sapiens) (UniProt P28223); experiment: 5-hydroxytryptamine receptor 2A (HTR2A) small molecule antagonists, cell-based qHTS assay (AID 1963586); further: nearly all actives have a fitted effect of over 45% in size
How it was run: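 CHO cells stably expressing human HTR2A were plated for 18 h at 37 C, then loaded with calcium dye for 1 h. Compounds were preincubated 5 min at room temperature before DOI (4 nM solution) was added. Kinetic fluorescence was read for 3 min.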

[13] = biological target: 5-hydroxytryptamine receptor 2A (Homo sapiens) (UniProt P28223); experiment: 5-hydroxytryptamine receptor 2A (HTR2A) small molecule agonists, cell-based qHTS assay (AID 1963587); further: nearly all actives have a fitted effect of over 30% in size
How it was run: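 Kinetic calcium-flux fluorescence (2 min, 1 sec intervals) after compound addition in agonist mode. HTR2A-CHO cells were cultured 18 h, then dye-loaded 1 h at 37 C.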

[14] = biological target: Muscarinic acetylcholine receptor M1 (Homo sapiens) (UniProt P11229); experiment: Cholinergic receptor muscarinic 1 (CHRM1) small molecule antagonists, cell-based qHTS assay (AID 1963588); further: nearly all actives have a fitted effect of over 40% in size
How it was run: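 Compounds were tested at 15 concentrations in three independent runs. Dye-loaded CHRM1-CHO cells were exposed 5 min at room temperature before stimulation by acetylcholine added at 50nM. Intracellular calcium was read kinetically on FDSS for 3 min.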

[15] = biological target: Muscarinic acetylcholine receptor M1 (Homo sapiens) (UniProt P11229); experiment: Cholinergic receptor muscarinic 1 (CHRM1) small molecule agonists, cell-based qHTS assay (AID 1963589); further: nearly all actives have a fitted effect of over 35% in size
How it was run: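 Fluorescent calcium dye reports M1 activation in stably transfected CHO cells. Compounds, 15 concentrations, added after 1 h dye loading at 37 C; kinetic reading at 1 sec intervals.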

[16] = cAMP Responsive Elements (CRE) small molecule agonists, cell-based qHTS assay (AID 1963590)
How it was run: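 Compound exposure lasted 3 h at 37 C/5% CO2 in CRE-bla HEK 293T cells grown in assay medium with 10% dialyzed FBS and 25 mM HEPES. Reporter signal came from LiveBLAzer B/G FRET substrate, 2 h, room temperature.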

[17] = cAMP Responsive Elements (CRE) small molecule antagonists, cell-based qHTS assay (AID 1963591; active means well fitted inhibition curve with a large enough effect in the signal ratio in the repeat runs, not every such curve was filed as active; the % refers to the signal ratio)
How it was run: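 Stimulation used NKH477 at a final 0.25 uM for 3 h in compound-treated CRE-bla HEK293T cells, seeded 18 h beforehand. Reporter activity was measured with LiveBLAzer B/G FRET substrate after 2 h at room temperature.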

[18] = biological target: D(2) dopamine receptor (Homo sapiens) (UniProt P14416); experiment: Dopamine D2 receptor (DRD2) small molecule agonists, cell-based qHTS assay (AID 1963594); further: nearly all actives have a fitted effect of over 35% in size
How it was run: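 cAMP accumulation in DRD2-HEK293 cells measured by HTRF after 1 h detection; compounds added 10 min before NKH477 (200nM […]) forskolin-analogue stimulation, 30 min at room temperature, with Ro20-1724 present at 0.1 mM final.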

[19] = biological target: D(2) dopamine receptor (Homo sapiens) (UniProt P14416); experiment: Dopamine D2 receptor (DRD2) small molecule antagonists, cell-based qHTS assay (AID 1963595; active means well fitted inhibition curve with a large enough effect in the signal ratio in the repeat runs, with a control signal flat; the % refers to the signal ratio)
How it was run: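 HEK293 cells stably expressing DRD2 were preincubated with 0.1 mM Ro20-1724, then with compound for 10 min at room temperature. Cells were stimulated with 200 nM NKH477 plus 12 nM quinpirole for 30 min, and cAMP was read by HTRF.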

[20] = biological target: Beta-2 adrenergic receptor (Homo sapiens) (UniProt P07550); experiment: Adrenergic beta2 receptor (ADRB2) small molecule antagonists, cell-based qHTS assay (AID 1963592); further: series mostly up to about 92 µM; nearly all actives have a fitted effect of over 50% in size
How it was run: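 Assay format: CHO-ADRB2 cells, 18-20hr seeding at 37C/5% CO2, then compound plus 1nM isoproterenol agonist mix for 0.5hr RT. Homogeneous time-resolved fluorescence cAMP detection after 1hr, expressed as 665/615 nm ratio.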

Measured: Potency

D(2) dopamine receptor (Homo sapiens), sequence (P14416 whole entry, looked up): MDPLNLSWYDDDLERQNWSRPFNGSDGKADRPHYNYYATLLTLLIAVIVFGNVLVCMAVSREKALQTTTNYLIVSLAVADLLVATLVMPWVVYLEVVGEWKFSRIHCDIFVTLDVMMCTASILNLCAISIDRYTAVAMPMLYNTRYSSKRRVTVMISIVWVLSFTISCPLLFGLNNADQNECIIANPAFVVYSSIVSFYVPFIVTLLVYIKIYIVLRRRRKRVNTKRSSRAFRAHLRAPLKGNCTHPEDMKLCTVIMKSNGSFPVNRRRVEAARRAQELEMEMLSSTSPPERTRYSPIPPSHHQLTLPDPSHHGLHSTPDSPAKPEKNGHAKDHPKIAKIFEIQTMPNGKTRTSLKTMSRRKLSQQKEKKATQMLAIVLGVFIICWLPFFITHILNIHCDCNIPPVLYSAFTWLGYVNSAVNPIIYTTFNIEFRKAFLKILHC
Muscarinic acetylcholine receptor M1 (Homo sapiens), sequence (P11229 whole entry, looked up): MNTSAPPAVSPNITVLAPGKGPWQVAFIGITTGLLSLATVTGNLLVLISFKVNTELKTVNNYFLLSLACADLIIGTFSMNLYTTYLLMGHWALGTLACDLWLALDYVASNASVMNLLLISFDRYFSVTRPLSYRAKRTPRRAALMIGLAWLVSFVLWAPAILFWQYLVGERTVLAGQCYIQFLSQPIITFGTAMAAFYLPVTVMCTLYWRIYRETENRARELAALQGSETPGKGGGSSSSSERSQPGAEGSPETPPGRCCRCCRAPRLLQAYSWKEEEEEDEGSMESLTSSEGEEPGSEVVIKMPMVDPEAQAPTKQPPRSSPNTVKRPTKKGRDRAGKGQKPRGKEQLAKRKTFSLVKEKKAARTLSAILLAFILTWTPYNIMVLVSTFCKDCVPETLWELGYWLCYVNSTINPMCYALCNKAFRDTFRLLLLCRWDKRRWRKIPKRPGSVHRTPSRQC
Beta-2 adrenergic receptor (Homo sapiens), sequence (P07550 whole entry, looked up): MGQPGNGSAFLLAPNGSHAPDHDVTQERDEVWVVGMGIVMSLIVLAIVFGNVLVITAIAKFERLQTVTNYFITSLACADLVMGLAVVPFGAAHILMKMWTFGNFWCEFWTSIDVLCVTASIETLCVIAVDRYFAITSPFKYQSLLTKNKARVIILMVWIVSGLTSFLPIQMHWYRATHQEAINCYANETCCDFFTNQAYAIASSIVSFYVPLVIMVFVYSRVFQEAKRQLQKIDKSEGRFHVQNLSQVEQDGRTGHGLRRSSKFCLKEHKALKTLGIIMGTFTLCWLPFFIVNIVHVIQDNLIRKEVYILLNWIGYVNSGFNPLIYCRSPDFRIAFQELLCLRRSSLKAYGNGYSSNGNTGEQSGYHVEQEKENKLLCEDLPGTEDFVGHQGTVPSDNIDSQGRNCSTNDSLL
5-hydroxytryptamine receptor 2A (Homo sapiens), sequence (P28223 whole entry, looked up): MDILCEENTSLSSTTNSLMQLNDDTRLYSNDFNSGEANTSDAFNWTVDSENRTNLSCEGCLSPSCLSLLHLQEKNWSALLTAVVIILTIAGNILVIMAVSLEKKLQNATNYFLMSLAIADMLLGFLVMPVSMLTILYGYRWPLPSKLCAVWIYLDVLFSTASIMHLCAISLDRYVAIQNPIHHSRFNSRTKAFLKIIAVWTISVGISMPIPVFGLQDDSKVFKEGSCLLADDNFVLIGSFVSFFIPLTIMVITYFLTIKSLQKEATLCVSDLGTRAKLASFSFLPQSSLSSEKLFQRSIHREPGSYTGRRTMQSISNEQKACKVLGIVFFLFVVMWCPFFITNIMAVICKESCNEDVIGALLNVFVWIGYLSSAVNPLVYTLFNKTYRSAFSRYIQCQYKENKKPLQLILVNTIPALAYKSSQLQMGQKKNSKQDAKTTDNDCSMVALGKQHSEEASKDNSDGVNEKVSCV
KiSS-1 receptor (Homo sapiens), sequence (Q969F8 whole entry, looked up): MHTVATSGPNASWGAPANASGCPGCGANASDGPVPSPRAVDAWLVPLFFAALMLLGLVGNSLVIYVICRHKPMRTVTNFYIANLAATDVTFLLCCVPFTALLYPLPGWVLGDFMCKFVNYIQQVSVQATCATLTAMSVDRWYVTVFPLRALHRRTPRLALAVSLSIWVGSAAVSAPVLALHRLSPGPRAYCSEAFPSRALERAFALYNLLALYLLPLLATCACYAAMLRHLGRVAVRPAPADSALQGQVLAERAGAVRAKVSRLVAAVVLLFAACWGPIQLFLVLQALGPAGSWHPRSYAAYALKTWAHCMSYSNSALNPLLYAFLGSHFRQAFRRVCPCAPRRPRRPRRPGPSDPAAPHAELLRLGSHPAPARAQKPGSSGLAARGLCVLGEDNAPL
Gonadotropin-releasing hormone receptor (Homo sapiens), sequence (P30968 whole entry, looked up): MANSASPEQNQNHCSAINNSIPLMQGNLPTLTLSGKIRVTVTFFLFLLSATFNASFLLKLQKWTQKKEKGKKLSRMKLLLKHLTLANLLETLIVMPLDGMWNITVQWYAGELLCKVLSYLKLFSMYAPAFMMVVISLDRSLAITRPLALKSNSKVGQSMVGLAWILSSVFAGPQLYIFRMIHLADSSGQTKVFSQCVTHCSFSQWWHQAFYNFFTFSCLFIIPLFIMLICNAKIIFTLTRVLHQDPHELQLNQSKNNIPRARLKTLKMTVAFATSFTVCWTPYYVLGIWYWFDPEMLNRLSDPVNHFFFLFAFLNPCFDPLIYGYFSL

CSc1ccc(C(=O)c2[nH]c(=O)[nH]c2C)cc1
not listed: [20]
inactive: all other assays above

C1CCSC1
not listed: [17]
inactive: all other assays above

CCOC(=O)c1cccc(N)c1
not listed: [18]
inactive: all other assays above

CC1CC(OC(=O)c2ccccc2O)CC(C)(C)C1 (centres undefined)
active: [2] 61.1 µM
not listed: [20]
inactive: all other assays above

C/C=C/c1ccc(OC)c(OC)c1
not listed: [20]
inactive: all other assays above

Nc1ncnc2c1ncn2Cc1c(F)cccc1Cl
not listed: [18]
inactive: all other assays above

COC(=O)c1c(Cl)c(Cl)c(C(=O)OC)c(Cl)c1Cl
active: [2] 30.6 µM
not listed: [17] | [18] | [19]
inactive: all other assays above

CC1CCC(C(C)(C)O)CC1 (centres undefined)
not listed: [20]
inactive: all other assays above

CC12CC3CC(C)(C1)CC(N)(C3)C2
not listed: [18] | [20]
inactive: all other assays above

C/C(=N\O)[C@@H](C)NCC(C)(C)CN[C@H](C)/C(C)=N/O
not listed: [20]
inactive: all other assays above

Nc1nc(=O)n([C@@H]2O[C@H](CO)[C@@H](O)[C@@H]2F)cc1I
not listed: [18]
inactive: all other assays above

C=CCS(=O)(=O)O
not listed: [20]
inactive: all other assays above

CCCCCCCCN(C)C
not listed: [17]
inactive: all other assays above
